CF NFkB block – blocks PAF-induced NF-kB reporter in cystic fibrosis cells; hit rate 0.86% among 360,000; inhibition, % at 5 µM; KKLEB NF-kB-GFP reporter, GFP fluorescence overnight; AID 588850;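 active = at least 50% inhibition at 5 µM, scaled per plate between neutral and stimulator controls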;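 note: PAF is a Pseudomonas aeruginosa culture filtrate used as stimulus; plate controls were PAF-stimulated DMSO wells for no effect and unstimulated DMSO wells for full effect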
Peg3 promoter – inhibitors of Peg3 promoter | HeLa PEG-Prom luciferase reporter, luminescence, overnight | inhibition, % at 20 µM | hit rate 1.7% among 360,000 | AID 588405;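 active = inhibition of at least 50% at 20 µM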
HIF-2a inh – HIF-2a inhibition. 786-0 RCC cells HIF-2a reporter, luciferase luminescence, overnight. inhibition, % at 18.8 µM. hit rate 0.72% among 360,000. AID 624352;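 active = inhibition of the luminescence signal of 40% or more relative to plate controls, in a single-dose primary screen at 18.75 µM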
TWEAK-Fn14 inh – blocks TWEAK-Fn14 interaction in a reporter cell assay; TWEAK-stimulated Fn14 reporter cells, luciferase luminescence, 8 h; hit rate 2% among 360,000; inhibition, % at 10 µM; in the data active = inhibition above about 50%
TROY signal inh – inhibitors of TROY-dependent NF-kB signaling | AID 1347056 | hit rate 0.98% among 360,000 | Q293 LMP1-TROYcd NF-kB luciferase reporter, 4 h | inhibition, % at 10 µM;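 active = compounds whose plate-normalised and pattern-corrected inhibition of the luciferase reporter signal at the single screening dose is 50% or more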
KKLEB tox – counter-screen for CF NF-kB inhibitors: cytotoxicity; KKLEB CF airway cells viability, ATPlite luminescence, overnight; stronger effect = lower value; cells stimulated with P. aeruginosa culture filtrate; hit rate 0.36% among 360,000; activity change (cytotoxicity), % at 5 µM; AID 602141;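 active = corrected activity change at or below -50% at 5 µM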
Active calls of the source: *. Compounds with a hit are over-represented: about 4% of the library has one in this group of screens.

Results for CC(C)(C)CC(C)(C)SSc1n[nH]c(=S)s1 ?
CF NFkB block: 2; Peg3 promoter: 4; HIF-2a inh: 6; TWEAK-Fn14 inh: -13; TROY signal inh: 17; KKLEB tox: 0

What do the screens show for `Cc1cc(N2CCCCC2)n2ncc(-c3ccc(Cl)cc3)c2n1`?
CF NFkB block: 13; Peg3 promoter: -316; HIF-2a inh: -170; TWEAK-Fn14 inh: 74*; TROY signal inh: 70*; KKLEB tox: -18

What do the screens show for `O=C(C(=Cc1ccc(O)cc1)c1ccccc1)c1ccccc1`?
HIF-2a inh: -43; TWEAK-Fn14 inh: 10; TROY signal inh: -13

How did COc1c(S(=O)(=O)N2CCCCC2)ccc2c(S(=O)(=O)N3CCCCC3)cccc12 do in these assays?
CF NFkB block: 11; Peg3 promoter: 39; HIF-2a inh: 9; TWEAK-Fn14 inh: 64*; TROY signal inh: 43; KKLEB tox: 7

How did COc1ccc(C(=O)Nc2nc3cc4c(cc3s2)OCO4)c(OC)c1 do in these assays?
CF NFkB block: 49; Peg3 promoter: -204; HIF-2a inh: -308; TWEAK-Fn14 inh: -31; TROY signal inh: -38; KKLEB tox: -54*

Results for Cc1ccc(Cn2cc(CN3CC(N4CCN(C5CCN(C)CC5)CC4)CS3(=O)=O)nn2)cc1 (stereo not drawn) ?
HIF-2a inh: -1; TWEAK-Fn14 inh: 4; TROY signal inh: 5

What do the screens show for `Clc1ccc(-c2csc(Nc3ccccc3)[n+]2Cc2ccco2)c(Cl)c1`?
CF NFkB block: 28; Peg3 promoter: -201; HIF-2a inh: -300; TWEAK-Fn14 inh: 23; TROY signal inh: 18; KKLEB tox: -1

Results for CCc1cc2c(=O)nc3n(c2s1)Cc1ccccc1/C3=C(/O)c1ccccc1Cl ?
CF NFkB block: -4; Peg3 promoter: -108; HIF-2a inh: -98; TWEAK-Fn14 inh: 35; TROY signal inh: -22; KKLEB tox: -9

What do the screens show for `Cc1ccccc1C(=O)c1cccn1CC(=O)NCCCN1CCCCC1`?
CF NFkB block: 3; Peg3 promoter: -15; HIF-2a inh: 2; TWEAK-Fn14 inh: 13; TROY signal inh: 11; KKLEB tox: -4

What do the screens show for `CN1C[C@@H]2[C@@H]3C(=O)N(C)C(=O)[C@@H]3[C@](C)(C1=O)N2C(=O)c1ccccc1`?
CF NFkB block: 16; Peg3 promoter: -2; HIF-2a inh: 5; TWEAK-Fn14 inh: 8; TROY signal inh: -8; KKLEB tox: -4

Results for Cc1cc(SCC(=O)OC/C(O)=C(\C#N)c2nc3ccccc3[nH]2)c(C)cc1Br ?
CF NFkB block: -11; Peg3 promoter: 51*; HIF-2a inh: 7; TWEAK-Fn14 inh: 6; TROY signal inh: 13; KKLEB tox: 4

Results for CCC(=O)N1CCN(c2ccc(NC(=O)c3cc4ccccc4o3)cc2Cl)CC1 ?
CF NFkB block: 18; Peg3 promoter: 108*; HIF-2a inh: -91; TWEAK-Fn14 inh: 93*; TROY signal inh: 66*; KKLEB tox: 2

What do the screens show for `CC(C)c1ccc(C(=O)N2CCOCC2c2cc(C(=O)Nc3ccccc3)no2)cc1` (stereo not drawn)?
CF NFkB block: -14; Peg3 promoter: -8; HIF-2a inh: -47; TWEAK-Fn14 inh: 6; TROY signal inh: -4; KKLEB tox: 4

How did CCC(C)Sc1nc2c(cnn2-c2ccc(C)c(C)c2)c(=O)[nH]1 (stereo not drawn) do in these assays?
CF NFkB block: 30; Peg3 promoter: 10; HIF-2a inh: 6; TWEAK-Fn14 inh: -40; TROY signal inh: 9; KKLEB tox: -12

What do the screens show for `COc1ccc(NC(=O)CSc2nc3nc(-c4cccs4)cc(C(F)(F)F)c3c(=O)[nH]2)c(OC)c1`?
CF NFkB block: -27; Peg3 promoter: 3; HIF-2a inh: 3; TWEAK-Fn14 inh: -7; TROY signal inh: 17; KKLEB tox: 7

How did CCOC(=O)C1CCCN(C(=O)c2ccc3nc(-c4cccc(OC)c4)oc3c2)C1 (stereo not drawn) do in these assays?
CF NFkB block: 13; Peg3 promoter: -25; HIF-2a inh: -145; TWEAK-Fn14 inh: 46; TROY signal inh: 68*; KKLEB tox: -16

What do the screens show for `Cc1cc(=O)oc2c(C)c(OCC(=O)Nc3cccnc3)ccc12`?
CF NFkB block: 4; Peg3 promoter: -105; HIF-2a inh: -168; TWEAK-Fn14 inh: -5; TROY signal inh: -15; KKLEB tox: -4

Results for COc1cccc2c1C(=O)c1c(O)c3c(c(O)c1C2=O)C[C@@](O)(C(=O)CO)C[C@@H]3OC1CC(N)C(O)C(C)O1 (stereo partly drawn) ?
CF NFkB block: 10; Peg3 promoter: 96*; HIF-2a inh: -2; TWEAK-Fn14 inh: 76*; TROY signal inh: -18; KKLEB tox: -28

Results for CC(C)(C)C(=O)/C=c1\s/c(=C\c2ccc(-c3ccc([N+](=O)[O-])cc3)o2)c(=O)n1CC(=O)NC(N)=O ?
CF NFkB block: -425; Peg3 promoter: 55*; HIF-2a inh: -5; TWEAK-Fn14 inh: 9; TROY signal inh: 3; KKLEB tox: -20

Results for COc1cc(/C=C/C(=O)NCCn2c(C)cc3ccccc32)cc(OC)c1OC ?
CF NFkB block: -16; Peg3 promoter: -14; HIF-2a inh: -3; TWEAK-Fn14 inh: 22; TROY signal inh: 2; KKLEB tox: -7

How did Cc1ccc(/C=C2\SC(=S)N(CC(=O)Nc3cccnc3)C2=O)cc1 do in these assays?
CF NFkB block: -6; Peg3 promoter: -2; HIF-2a inh: -9; TWEAK-Fn14 inh: -24; TROY signal inh: -35; KKLEB tox: 1

What do the screens show for `O=C(CSCC(=O)N1CCN(c2ccccc2)CC1)Nc1nc(-c2ccc(Cl)s2)cs1`?
CF NFkB block: 8; Peg3 promoter: -31; HIF-2a inh: -139; TWEAK-Fn14 inh: 72*; TROY signal inh: 31; KKLEB tox: -22

What do the screens show for `Cc1ccc(-c2cnc3ccccc3n2)cc1C`?
CF NFkB block: -24; Peg3 promoter: -101; HIF-2a inh: -58; TWEAK-Fn14 inh: 73*; TROY signal inh: 12; KKLEB tox: 1

Results for O=C(CSCc1cc(=O)n2nc(C3CC3)sc2n1)Nc1ccccc1Cl ?
CF NFkB block: 1; Peg3 promoter: 4; HIF-2a inh: 20; TWEAK-Fn14 inh: 17; TROY signal inh: 3; KKLEB tox: -8

How did COc1ccc(C(=O)N2CCN(c3ccc([N+](=O)[O-])c(NCCc4ccc(OC)c(OC)c4)c3)CC2)cc1 do in these assays?
CF NFkB block: -5; Peg3 promoter: 30; HIF-2a inh: 9; TWEAK-Fn14 inh: 92*; TROY signal inh: 63*; KKLEB tox: 12

What do the screens show for `Cc1nc2sc(-c3ccccc3)cc2c(=O)n1N`?
CF NFkB block: -38; Peg3 promoter: 58*; HIF-2a inh: 13; TWEAK-Fn14 inh: 94*; TROY signal inh: 61*; KKLEB tox: -11
